# According to PubChem BioAssay AID504329 (Southern Research Specialized Biocontainment Screening …, 2011):
# Several values for one entry are separate records, joined by “and”; a condition that tells them apart may be missing. Equal entries are not always repeated. Among all 340,000 compounds or so, about 1,000 (0.29%) were called active. A selection follows. Potency and affinity values are given separately. Values without a mark were called inactive. No stated cut-off is given here; in the data, inconclusive means inhibition above about 27% without an active follow-up result; inactive means below that.
# Experiment: H1N1 influenza NS1A inhibitors, functional cell based assay (AID 504329)
# Conditions: percent inhibition, at 12.5 µM, hits give high values
row,SMILES,inhibition
1,C/C(=N\Nc1nc(-c2ccccn2)nc2ccccc12)c1ccc(F)cc1,0.16%
2,c1ccc(CCNc2nc(-c3ccccn3)nc3ccccc23)cc1,21%
3,c1ccc(N2CCN(c3nc(-c4ccccn4)nc4ccccc34)CC2)cc1,18.4%
4,CCCN(CCC)c1nc(-c2ccccn2)nc2ccccc12,10.6%
5,CCC(C)Nc1nc(-c2cccc(OC)c2O)nc2ccccc12 (centres undefined),4.38%
6,c1ccc(CNc2nc(-c3ccccn3)nc3ccccc23)cc1,24.8%
7,Oc1ccccc1-c1nc(NCc2ccco2)c2ccccc2n1,-19.2%
8,CN1CCN(c2nc(-c3ccccn3)nc3ccccc23)CC1,10.9%
9,Cc1noc(C)c1C(=O)OCC(=O)Nc1ccc(N2CCOCC2)cc1,5.46%
10,O=C(Nc1ccc(OC(F)F)cc1)c1cc(S(=O)(=O)N2CCOCC2)ccc1N1CCCC1,-1.31%
11,Cc1[nH]c2ccccc2c1C(=O)CNc1nccs1,-1.86%
12,Cc1cccc(-c2nc(C#N)c(N3CCCCC3)o2)c1,3.65%
13,COc1ccc(C2(OC)Oc3cc(OC)ccc3C(=O)C2(O)OC)cc1 (centres undefined),-14.3%
14,COC(=O)c1ccccc1NC(=O)C1CCN(S(C)(=O)=O)CC1,-15.6%
15,CCCCCN(C(=O)CCC(=O)OCC(=O)c1cccc(OC)c1)c1c(N)n(CCCC)c(=O)[nH]c1=O,-2.41%
16,O=C(O)CCNc1ccc(NCCC(=O)O)c2c1C(=O)c1ccccc1C2=O,22.7%
17,O=C(O)c1ccccc1NCCO,-4.36%
18,OCCNCCO,-1.33%
19,O=C1c2cccc(NCCNCCO)c2C(=O)c2cccc(NCCNCCO)c21,28%
20,Cc1ccc(C2/C(=C(\O)c3c(C)nc4ccccn34)C(=O)C(=O)N2CCN(C)C)o1 (centres undefined),-13.9%

row,SMILES,inhibition
1,COc1ccc(NC(=O)COC(=O)CCCOc2ccc(Cl)cc2Cl)cc1Cl,-5.19%
2,Cc1[nH]nc2c1C(c1cnn(C)c1)C(C#N)=C(N)O2 (centres undefined),-1.46%
3,COc1ccc(NC(=S)NNc2ccc([N+](=O)[O-])cc2S(=O)(=O)Nc2ccc(C)cc2C)cc1,17.3%
4,Cc1ccc(NS(=O)(=O)c2cc([N+](=O)[O-])ccc2NNC(=S)Nc2cc(C)ccc2C)c(C)c1,21.2%
5,Cc1cc(C)nc(NC(=NCc2ccc3c(c2)OCO3)NC(=O)Nc2ccccc2)n1,12.4%
6,O=S(=O)(NC1CCC(NS(=O)(=O)c2c(F)cccc2F)CC1)c1ccc2c(c1)OCCO2 (centres undefined),6.49%
7,Nc1nc(N)c(N=Nc2ccc(C(=O)O)cc2)c(N)n1,17.8%
8,O=C(O)c1ccc(N/N=C/c2ccnc3ccccc23)cc1,12.7%
9,CC(=NCCN1CCOCC1)c1c(O)n(-c2ccccc2C)c(=O)[nH]c1=O,5.2%
10,COc1ccccc1Nc1ccc(S(=O)(=O)N2CCCCC2)cc1[N+](=O)[O-],22.4%
11,COc1ccc(Nc2ccc(S(=O)(=O)N3CCCCC3)cc2[N+](=O)[O-])cc1Cl,21%
12,COc1cc(Nc2ccc(S(=O)(=O)N3CCN(C)CC3)cc2[N+](=O)[O-])cc(OC)c1,18.2%
13,COc1ccc(Nc2ccc(S(=O)(=O)N3CCCCC3)cc2[N+](=O)[O-])cc1,21%
14,CSCCC(NS(=O)(=O)c1cccc(C(F)(F)F)c1)C(=O)N(C)Cc1ccc2c(c1)OCCO2 (centres undefined),-15.2%
15,C/C(=N\Nc1ccccc1)c1c(O)n(-c2ccccc2)c(=O)[nH]c1=O,-15.4%
16,N#C/C(=C\c1ccc([N+](=O)[O-])cc1)c1nc(C2CC2)cs1,-3.47%
17,N#C/C(=C/c1ccccc1[N+](=O)[O-])c1nc(C2CC2)cs1,16.5%
18,CN(CC(=O)NC(=O)NC1CCCCC1)c1ccccc1,-19.7%
19,CCCc1nnc(SCC(=O)Nc2cc(C)on2)n1CCOC,-2.31%
20,O=C(O)c1cc(S(=O)(=O)N2CCCCC2)sc1Cl,0.17%

row,SMILES,inhibition
1,Cc1[nH]n(-c2ccccc2)c(=O)c1N=Nc1c(Cl)cccc1Cl,-0.23%
2,Cc1[nH]n(-c2ccccc2)c(=O)c1N=Nc1ccccc1O,27.8%
3,Cc1[nH]n(-c2ccccc2)c(=O)c1N=Nc1ccc2c(c1)OCO2,1.81%
4,Cc1[nH]n(-c2ccccc2)c(=O)c1N=Nc1ccccc1,-4.27%
5,Cc1ccc(N=Nc2c(C)[nH]n(-c3ccccc3)c2=O)cc1Br,2.46%
6,Cc1[nH]n(-c2ccccc2)c(=O)c1N=Nc1ccc(Cl)cc1,1.98%
7,Nc1[nH]n(-c2ccccc2)c(=O)c1N=Nc1ccccc1,20.9%
8,Nc1[nH]n(-c2ccccc2)c(=O)c1N=Nc1ccc2c(c1)OCO2,-20.9%
9,Cc1noc(C)c1CSc1nnc2scc(-c3ccccc3)n12,0.06%
10,Cc1ccc(S(=O)(=O)NCCNC(=O)C2CCCNC2=O)cc1 (centres undefined),-2.4%
11,NNC(=O)COc1cccc(C(F)(F)F)c1,-3.83%
12,CC(C)CC(=O)C(=O)O,1.46% and 3.24%
13,O=C(COC(=O)c1cccc(-n2cnnn2)c1)c1ccc(F)cc1,-2.74%
14,Cc1ccccc1-c1cccc([C@@H]2C[C@H]3[C@H](CON3C)CN2S(=O)(=O)c2ccccc2C)c1,-6.53%
15,Cc1ccc(S(=O)(=O)N2CCOCC2)cc1NC(=O)CNCc1ccccc1Cl,-1.72%
16,O=C(CNCc1ccncc1)Nc1cc(S(=O)(=O)N2CCCCC2)ccc1Cl,-4.7%
17,COc1ccccc1CNCC(=O)Nc1cc(S(=O)(=O)N2CCCCCC2)ccc1Cl,2.82%
18,Cc1ccc(S(=O)(=O)N2CCOCC2)cc1NC(=O)CSc1ccccn1,-3.06%
19,CS(=O)(=O)c1ccc(-c2cccc(NC(=O)COc3ccc(Cl)cc3)c2)nn1,7.16%
